For eleven compounds, Potency results are on record in PubChem BioAssay (NCATS).

Assay in all cases: qHTS profiling for inhibitors of Plasmodium falciparum proliferation (AID 504749); note: nearly all actives have a fitted effect of over 60% in size
What all share (details): P. falciparum in erythrocytes, SYBR Green DNA, 72 h; series mostly up to 28.7 µM

One test has as its system AA1029. In a few lines:
(§1)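 Infected RBCs, 0.3% parasitemia/2.5% Hct final; cpd 72 h, 37 C, 5% CO2; lysis buffer with saponin/triton/SYBR Green I, o/n RT dark; FI 485/535; norm. to artemisinin (0.29 uM) and DMSO.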

In another test the test system is AS120. In outline:
as §1

The test system of a further test is C2A. In outline:
as §1

The next test deals with CP201. In outline: as §1
For a further test, the system named is CP203. In outline:
as §1

The next test concerns CP237. In outline:
as §1

In another test the test system is CP250. In outline:
as §1

The next test concerns CP256. In outline: as §1
Another test deals with CP268. In a few lines: as §1
The test system of a further test is CP305. In a few lines:
as §1

The subject of the next test is CP315. In outline: as §1
A further test concerns CP325. In outline: as §1
In the next test the test system is DIV30. In a few lines:
as §1

For another test, the system named is HB3. In a few lines: as §1
The next test has as its system JCK. In a few lines: as §1
The next test concerns N140. In outline:
as §1

The subject of the next test is P94_40. In outline:
as §1

In another test the test system is PAD. In a few lines:
as §1

A further test has as its system SC27B. In a few lines: as §1
In another test the test system is TAB113. In a few lines: as §1

Inconclusive results are not listed. Calls of active or inactive are those of the source. Calls come from the whole dose curve; as a rule, active = well fitted inhibition curve with a large enough effect; inconclusive = small, poorly fitted or top-dose-only effect; inactive = flat fitted curve, though single readings scatter.
Potency is the fitted concentration of half-maximal effect.

As to `O=C(O)Cc1sc(-c2ccc(Cl)cc2)nc1-c1ccccc1`, the Potency entry with AA1029, with AS120, with C2A, in the test with CP201, with CP203 and in the test on CP237 was “inactive” each time. Besides, the Potency entry with CP250, in the test on CP256, in the test with CP268, in the test on CP305, in the test with CP315 and with CP325 was “inactive” in each case. The Potency entry with DIV30, with HB3, with JCK, with N140, in the test with P94_40 and in the test with PAD was “inactive” throughout. The Potency entry in the test on SC27B and in the test on TAB113 was “inactive” in each case.
Take `CCC(C(=O)C(C)C(O)C(C)CCc1ccc(C)c(O)c1C(=O)O)C1OC(CC)(C2CC[C@@](O)(CC)C(C)O2)CC1C` (stereo not given in full): the Potency with AA1029 is 0.708 µM (active); in the test on AS120 it was 0.398 µM (active); with C2A, 0.794 µM (active); with CP201 it was 1.07 µM (active); in the test on CP203, 0.849 µM (active); with CP237 it was 0.562 µM (active). Also, the Potency was 1 µM (active) in the test on CP250; 1 µM (active) with CP256; 0.849 µM (active) in the test on CP268; 0.675 µM (active) in the test with CP305; 0.849 µM (active) with CP315; 0.953 µM (active) in the test on CP325. The Potency in the test with DIV30 was 0.601 µM (active); in the test on HB3, 0.631 µM (active); with JCK, 8.91 µM (active); in the test on N140 it was 0.562 µM (active); with P94_40, 0.316 µM (active); in the test with PAD, 1.26 µM (active). For the same compound, the values for the Potency with SC27B and in the test with TAB113 were 0.447 µM (active) and 0.891 µM (active), respectively.
Regarding `COc1ccc2cc1Oc1cc3c(cc1OC)CC[N+](C)(C)C3Cc1ccc(cc1)Oc1c(OC)c(OC)cc3c1C(C2)[N+](C)(C)CC3` (stereo not given), the Potency entry with AA1029, with AS120, with C2A, in the test with CP201, with CP203 and with CP237 was “inactive” in each case. Also, the Potency entry in the test on CP250, in the test on CP256, in the test on CP268, in the test on CP305, in the test with CP315 and with CP325 was “inactive” throughout. In addition, the Potency result in the test on DIV30, in the test on HB3, in the test with JCK, in the test on N140, with P94_40 and in the test with PAD was “inactive” throughout. Besides, the Potency result in the test on SC27B and in the test on TAB113 was “inactive” each time.
As for `O=C(O)c1ccc(N[C@@H]2OC[C@@H](O)[C@@H](O)[C@@H]2O)cc1`, the Potency result with AA1029, in the test on AS120, in the test on C2A, in the test on CP201, in the test with CP203 and in the test with CP237 was “inactive” each time. Besides, the Potency result in the test with CP250, with CP256, in the test on CP268, in the test on CP305, in the test with CP315 and in the test on CP325 was “inactive” in each case. The Potency entry in the test on DIV30, in the test on HB3, with JCK, in the test on N140, in the test with P94_40 and in the test on PAD was “inactive” in each case. Besides, the Potency result with SC27B and in the test with TAB113 was “inactive” in each case.
In the case of `CC[C@@]1(O)CC2CN(CCc3c([nH]c4ccccc34)[C@](C(=O)OC)(c3cc4c(cc3OC)N(C)C3[C@@](O)(C(=O)OC)C(OC(C)=O)[C@]5(CC)C=CCN6CC[C@@]43C65)C2)C1` (stereo not given in full), the Potency in the test on AA1029 is 3.16 µM (active); in the test with AS120, 2.82 µM (active); in the test with C2A it was 2.82 µM (active); in the test with CP203, 3.01 µM (active); in the test on CP237, 0.794 µM (active); with CP250, 3.55 µM (active). Also, the Potency with CP256 is 3.16 µM (active); in the test with CP305, 3.79 µM (active); in the test on CP315, 3.38 µM (active); with DIV30, 1.69 µM (active); in the test on JCK, 6.31 µM (active); in the test with N140, 3.55 µM (active). Moreover, the Potency is 3.55 µM (active) in the test on P94_40, 2.24 µM (active) in the test on PAD, 2.82 µM (active) in the test with SC27B and 3.98 µM (active) in the test on TAB113.
Take `CO/N=C(/C(=O)N[C@@H]1C(=O)N2C(C(=O)O)=C(CSc3cnns3)CS[C@H]12)c1csc(N)n1`: the Potency entry with AA1029, in the test with AS120, in the test with C2A, in the test with CP201, in the test on CP203 and with CP237 was “inactive” in each case. The Potency result in the test with CP250, in the test with CP256, in the test with CP268, in the test on CP305, in the test on CP315 and in the test with CP325 was “inactive” each time. Further, the Potency entry with DIV30, with HB3, in the test with JCK, in the test on N140, in the test with P94_40 and with PAD was “inactive” in each case. In addition, the Potency result with SC27B and in the test with TAB113 was “inactive” throughout.
For `CCCC(=O)Nc1c(I)cc(I)c(C[C@H](CC)C(=O)O)c1I`, the Potency result in the test with AA1029, in the test with AS120, with C2A, in the test on CP201, in the test on CP203 and in the test on CP237 was “inactive” each time. The Potency result with CP250, in the test with CP256, in the test on CP268, in the test with CP305, in the test on CP315 and in the test on CP325 was “inactive” each time. Also, the Potency result with DIV30, with HB3, in the test on JCK, in the test on N140, in the test on P94_40 and with PAD was “inactive” in each case. For the same compound, the Potency entry in the test on SC27B and with TAB113 was “inactive” throughout.
Regarding `NC(CSSCC(N)C(=O)O)C(=O)O` (stereo not given), the Potency result with AA1029, with AS120, in the test with C2A, in the test with CP201, in the test on CP203 and in the test on CP237 was “inactive” each time. Further, the Potency entry in the test on CP250, in the test with CP256, with CP268, with CP305, with CP315 and in the test with CP325 was “inactive” in each case. Besides, the Potency result in the test with DIV30, with HB3, with JCK, in the test with N140, with P94_40 and in the test on PAD was “inactive” each time. For the same compound, the Potency entry in the test with SC27B and in the test with TAB113 was “inactive” throughout.
`NCCCCC(N)C(=O)O` (stereo not given): the Potency result in the test on AA1029, with AS120, in the test with C2A, in the test with CP201, in the test on CP203 and in the test with CP237 was “inactive” in each case. In addition, the Potency result in the test with CP250, with CP256, in the test with CP268, in the test with CP305, in the test with CP315 and in the test with CP325 was “inactive” throughout. The Potency result in the test on DIV30, in the test with HB3, in the test with JCK, with N140, in the test on P94_40 and in the test on PAD was “inactive” throughout. Also, the Potency entry with SC27B and in the test on TAB113 was “inactive” throughout.
With `C[C@@H](O)[C@@H]1C(=O)N2C(C(=O)O)=C([C@H]3CCCO3)S[C@H]12`, the Potency entry in the test on AA1029, with AS120, with C2A, in the test on CP203, in the test with CP237 and in the test with CP250 was “inactive” throughout. Further, the Potency entry with CP256, in the test with CP268, with CP305, in the test with CP315, with CP325 and in the test with DIV30 was “inactive” throughout. Moreover, the Potency result with HB3, with JCK, with N140, in the test with P94_40, in the test on PAD and in the test on SC27B was “inactive” throughout. The Potency entry in the test with TAB113 is “inactive”.
Regarding `NC(=O)c1ncn(C2OC(CO)C(O)C2O)c1N` (stereo not given), the Potency result in the test on AA1029, in the test with AS120, in the test on C2A, in the test on CP201, with CP203 and in the test with CP237 was “inactive” in each case. In addition, the Potency entry with CP250, with CP256, in the test on CP268, in the test with CP305, with CP315 and with CP325 was “inactive” throughout. For the same compound, the Potency result in the test on DIV30, in the test on HB3, with JCK, in the test with N140, in the test with P94_40 and with PAD was “inactive” in each case. The Potency result in the test with SC27B and in the test with TAB113 was “inactive” each time.
